High-throughput results (PubChem BioAssay)
Sampled rows, rich in hits. Any-hit rate of the full collection: about 12%.
G9a block = blocks human histone lysine methyltransferase G9a. G9a H3K9 monomethylation, AlphaScreen, 2 h. Potency, µM (highest dose often 102 µM), for the others: at the highest dose activity, negative = inhibition, usual class: inhibitors. 8.8% of 350,000 active; note: % is set by controls: 0 for no effect and ±100 for the full control effect; nearly all actives have a fitted effect of over 75% in size
Target sequence (Q96KQ7 913-1193 limits assumed): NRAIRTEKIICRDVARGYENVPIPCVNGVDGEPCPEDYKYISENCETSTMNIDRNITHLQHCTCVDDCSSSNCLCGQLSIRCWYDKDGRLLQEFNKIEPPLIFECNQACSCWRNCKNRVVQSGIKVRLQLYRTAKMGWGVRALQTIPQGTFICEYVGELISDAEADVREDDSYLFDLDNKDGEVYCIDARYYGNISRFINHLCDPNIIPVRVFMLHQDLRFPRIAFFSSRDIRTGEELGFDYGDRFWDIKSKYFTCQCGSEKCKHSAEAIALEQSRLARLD
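AlphaScreen detection with an anti-monomethyl H3K9 antibody quantified product after a 2 h room-temperature reaction containing 500 nM biotinylated H3K9 peptide, 20 µM SAM and 20 nM enzyme, which had been preincubated 15 min with compound.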
Sfp PPTase inh = blocks B. subtilis Sfp PPTase activity | 3.5% of 310,000 active | Potency, µM, for the others: largest response in the series, negative = inhibition, hits mostly inhibitors | Biochemical Sfp PPTase activity, qHTS | Q9F4F7;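 note: the enzyme is Sfp with the accession as filed and its product quenches rhodamine fluorescence; 0% = enzyme reaction without inhibitor and -100% = no enzyme wells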
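Fluorescence-quenching assay with 15 nM Sfp, 5 uM rhodamine-CoA and 12.5 uM BHQ-2-labelled ybbR peptide in pH 7.6 Hepes/MgCl2 buffer. Enzyme was pre-incubated with compound for 15 min at room temperature. Rate was taken from the 30-min fluorescence change (525/598 nm).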
BAZ2B inh = inhibitors of human BAZ2B bromodomain. Q9UIF8. AlphaScreen BAZ2B-H3K14Ac peptide displacement. Potency, µM (titrated, usually from 114 µM), for the others: at the highest dose activity change, negative = inhibition, hits mostly inhibitors. 4.4% of 360,000 active; note: % is set by controls: 0 for no effect and ±100 for the full control effect; nearly all actives have a fitted effect of over 60% in size
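BAZ2B 50 nM plus b-H3(5-23)K14Ac 50 nM, PBS pH 7.4/0.01% Tween-20, 30 min RT; compound added (max 110 uM), 30 min RT; streptavidin donor/Ni-chelate acceptor beads 10 ug/mL final, 20 min dark; AlphaScreen read.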
JMJD2A Tudor inh = blocks the human JMJD2A Tudor domain; AlphaScreen JMJD2A-Tudor / H3K4me3 peptide binding; 4.4% of 390,000 active; O75164; Potency, µM (doses to about 114 µM), without a hit: at the top dose activity change, negative = inhibition, actives largely listed as inhibitors; note: % is set by controls: 0 for no effect and ±100 for the full control effect; nearly all actives have a fitted effect of over 50% in size
HP1b binding inh = blocks HP1-beta chromodomain binding to methylated histone tails. 0.56% of 390,000 active. Potency, µM (series often up to 114 µM), for the others: top-dose activity change, negative = inhibition, most hits filed as inhibitors. AID 540317. AlphaScreen HP1-beta / biotin-H3K9me3 peptide binding. P83916; note: nearly all actives have a fitted effect of over 70% in size
Target sequence (P83916 whole entry, looked up): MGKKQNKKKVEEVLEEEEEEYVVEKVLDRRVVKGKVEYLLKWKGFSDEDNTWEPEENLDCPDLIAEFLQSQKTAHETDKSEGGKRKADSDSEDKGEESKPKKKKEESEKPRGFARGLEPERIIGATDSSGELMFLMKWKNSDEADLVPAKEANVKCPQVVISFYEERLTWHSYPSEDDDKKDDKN
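Compound inhibition of the preformed complex between 50 nM HP1-beta and 50 nM biotinylated H3K9me3 peptide was read by AlphaScreen. Buffer was PBS pH 7.4 with 0.01% Tween-20. Incubations ran 30 min at room temperature, with 10 ug/mL donor/acceptor beads.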
Starred values were filed as active, the others as inactive; ? = inconclusive; . = no result given; [ ] = dose if it differs, or a comment. Calls come from the whole dose curve; as a rule, active = well fitted curve in the direction sought with a large enough effect; inconclusive = small, poorly fitted or top-dose-only effect, or another doubt; inactive = no such curve, though single readings can be large; an effect the other way counts as inactive or inconclusive. Potency is the fitted concentration of half-maximal effect.

SMILES | G9a block | Sfp PPTase inh | BAZ2B inh | JMJD2A Tudor inh | HP1b binding inh
Cn1c(SCC(=O)Nc2ccc3nc(SCC(=O)NC4CC4)sc3c2)nnc1-c1ccccc1 | 9% | 0% | 9% | -4% | 18%
Cc1c2c(c(C)n1C)C(C(=O)NC1CCCCC1)N(Cc1ccccc1)C2=O (stereo not drawn) | 50µM* | 13% | . | -10% | 12%
CCC(C)c1ccc(-n2c(=O)c3ccccc3n3c(=S)[nH]nc23)cc1 (stereo not drawn) | 1.1µM* | ? | 3% | -10% | -30%
C[C@H](CO)N1C[C@H](C)[C@@H](CN(C)Cc2ccncc2)Oc2c(NC(=O)CCCCCC(=O)Nc3ccccc3N)cccc2C1=O | . | . | . | -21% | 25%
C[C@H](CO)N1C[C@H](C)[C@H](CN(C)C)Oc2ccc(NS(=O)(=O)c3ccc(F)cc3)cc2CC1=O | . | . | . | -8% | 33%
Cc1ccnc(NS(=O)(=O)Cc2ccccc2)c1 | ? | 12% | 0% | -17% | 54%
CCN(CC)CCOC(=O)C1(c2ccccc2)CCOCC1 | 4% | 6% | 2% | -9%[11.4 µM] | 8%
Cc1cccc(Nc2ccccc2)c1 | -9%[12.7 µM] | 16% | 3% | 9% | 59%
CCOc1ccc(NC(=O)c2c(Nc3ccc(OC)cc3OC)sc(C(=O)c3ccc(Cl)cc3)c2N)cc1 | ? | . | ? | -36% | -9%
CCOC(=O)c1cc2oc(C)cc2n1CC(=O)OC1CCCCC1 | ? | 79µM* | ? | -30% | 22%
COc1ccc(-n2c(SCc3ccc([N+](=O)[O-])cc3)nnc2-c2ccccc2)cc1 | ? | -3% | ? | ? | -2%
CCc1c(C)sc(NC(=O)c2cc(-c3ccc(O)cc3)on2)c1C#N | 45µM* | -3% | 8% | -6% | 14%
COC(=O)C1(C)NC(c2ccc(O)cc2)C2C(=O)N(c3ccc4c(c3)OCCO4)C(=O)C21 (stereo not drawn) | -5% | 10% | -18% | -5%[57.1 µM] | 70%
COc1cc(-c2nnc(SCc3cc(=O)oc4cc(O)c(O)cc34)o2)cc(OC)c1OC | 4.5µM* | -11% | 7.9µM* | ? | -45%
O=C(NCc1ccco1)c1ccc2c(=O)n(CC3CCCO3)c(=S)[nH]c2c1 (stereo not drawn) | 8.9µM* | -12% | 9% | -11% | 45%
C/C(CC1CC(C)(C)OC1=O)=N\NC(N)=S (stereo not drawn) | 32µM* | 35µM* | ? | 7.1µM* | 7%
CN(C)CCC[C@]1(c2ccc(F)cc2)OCc2cc(C#N)ccc21 | -3%[12.7 µM] | 13% | -18% | -3% | 22%
O=C(O)c1cc(-c2ccco2)nc2cc3ccccc3cc12 | 11µM* | 11µM* | 56µM* | ? | 3%
COc1cc(OC)c(NC2=C(c3ccc(C(F)(F)F)cc3)C(=O)c3ccccc32)cc1Cl | ? | . | ? | 20µM* | ?
O=C(CCCl)N1CCN(c2nc(-c3ccccc3)cs2)CC1 | ? | -10% | -33% | -21% | 2%
O=C(C[n+]1cccc(/C=N/O)c1)N(Cc1ccccc1)Cc1ccccc1 | 0% | 12% | -9% | -6% | 19%
Cc1nnc(SCC(=O)Nc2ccc3[nH]c(=O)[nH]c3c2)s1 | ? | . | -5% | -13% | 31%
CCN(CC)Cc1oc(-c2ccccc2)cc1C(=O)O | . | -18% | -6% | 56µM* | -8%
Cc1ccc(-c2nc3ccccn3c2Nc2ccc3c(c2)OCCO3)o1 | 13µM* | . | 45µM* | 50µM* | ?
CCCn1c(N)c(N(CCOC)C(=O)COC(=O)c2ccccc2NCCO)c(=O)[nH]c1=O | 8.9µM* | . | 12% | -10% | 12%
SMILES | G9a block | Sfp PPTase inh | BAZ2B inh | JMJD2A Tudor inh | HP1b binding inh
CN(c1ccc(O)cc1)S(=O)(=O)c1ccc2ccccc2c1 | -14% | 1% | -13% | -25% | -3%
CC(C)(C)C(=O)Nc1ccc(S(=O)(=O)Nc2nccs2)cc1 | 1% | 1% | 19% | -10% | 17%
CCN1CCN(c2ccc(S(=O)(=O)N3CCCCC3)cc2NC(=O)COc2cc(C)ccc2Cl)CC1 | 10µM* | . | 79µM* | ? | -27%
Cc1ccc(S(=O)(=O)CCC(=O)c2ccc(O)cc2O)cc1 | 40µM* | -11% | 9% | -22% | 63%
NC(=O)NCc1cccc(Cl)c1 | 22%[59 µM] | 7% | 6% | -6% | 22%
O=[N+]([O-])c1ccc(Sc2ccccn2)nc1 | 45µM* | 1% | -11% | -14% | 33%
Cc1ccc(C2/C(=C(\O)c3ccc4c(c3)OCCO4)C(=O)C(=O)N2Cc2cccnc2)cc1 (stereo not drawn) | 56µM* | 15% | -20%[57.1 µM] | -30% | 28%
CCn1c(CCc2ccccc2)n[nH]c1=S | 27%[0.501 µM] | -8% | -11% | 3.5µM* | 19%
CC(=O)c1c2c3c(c(Br)ccc3n(C)c1=O)C(=O)c1ccccc1-2 | . | -11% | ? | -36% | -21%[57 µM]
O=C1c2ccccc2C(=O)N1CCCCc1cn(C[C@H]2CC[C@H](Cn3cc(CCCCN4C(=O)c5ccccc5C4=O)nn3)O2)nn1 | . | . | . | -20% | 30%
Cc1ccc(-n2c(CNc3cccc(Cl)c3)n[nH]c2=S)cc1 | 4.5µM* | -15% | -19% | -21% | 2%
CCN1CCN(c2ncc3c(n2)CCN(Cc2ccc(Br)s2)C3)CC1 | 3%[12.7 µM] | . | -30% | -22% | 38%
COc1ccccc1CNC(=O)/C=C/c1ccc(Br)o1 | 28µM* | 10µM* | ? | -16% | 25%
CCN1CCN(C(=O)NC(c2ccc(C)c(F)c2)C(Cl)Cl)CC1 (stereo not drawn) | ? | 12% | -8% | -8% | 19%
COc1cccc(-c2cc(C(=O)NCCc3ccc(C)cc3)[nH]n2)c1 | -32%[59 µM] | . | -7% | -8% | 30%
OC(COCc1cccs1)CN1CCCCCC1 (stereo not drawn) | ? | -8% | -9% | ? | 14%
CCOC(=O)c1c(NC(=O)CSc2ncn[nH]2)sc(C(C)=O)c1C | 19% | 18% | 56µM* | -12% | 36%
Cc1ccc(S(=O)(=O)N2CCN(C(=O)CN3C(=O)CNC3=O)CC2)cc1 | -10%[12.7 µM] | . | 2% | 8% | 50%
CCCNC(=O)Nc1nc2ccccc2s1 | 8%[12.7 µM] | 10% | 0% | -19% | 51%
COc1ccc(-c2csc(Nc3ccccc3)[n+]2Cc2ccccc2)cc1 | 16µM* | -15% | . | -3% | ?
COc1cc(C2C(C(=O)c3ccco3)=C(O)C(=O)N2CC2CCCO2)ccc1O (stereo not drawn) | 50µM* | 4% | ? | ? | 11%
